The campaign covered roughly 45,000 compounds. About 200 (0.44%) were called active. A call without a number means that no potency is given here. Inconclusive results (about 7%) are left out. This is one part of a sample in which actives are shown more often than they occur. Calls come from the whole dose curve; as a rule, active = well fitted activation curve with a large enough effect; inconclusive = small, poorly fitted or top-dose-only effect; inactive = no such curve, though single readings can be large or run the other way.
Potency is the fitted concentration of half-maximal effect.

The nature of this experiment: qHTS of TDP-43 Inhibitors: NCGC Sytravon Library Screen. Note: nearly all actives have a fitted effect of over 55% in size. The conditions noted are these: yeast TDP-43 toxicity rescue, BacTiter-Glo growth, 24 h; series mostly up to 46.1 µM. The text has this: The goal of this project is to identify new chemical probes capable of reversing the toxicity associated with TDP-43 which is associated with frontotemporal lobar degeneration and amyotrophic lateral sclerosis. These compounds will provide a complementary approach to deciphering the tangled mechanisms of toxicity and protection that we have uncovered through genome-wide genetic screens and are beginning to uncover in a large-scale proteomics analysis with mass spectroscopy. To this end, a miniaturized assay was developed to be screened against the Molecular Libraries Small Molecule Repository (MLSMR) to discover TDP-43 inhibitors. Please note that in the set-up this yeast-based assay compounds that inhibit as TDP-43, have a read-out as activators. NIH Chemical Genomics Center [NCGC] NIH Molecular Libraries Probe Centers Network [MLPCN] Assay Submitter (PI): Susan Lindquist, Whitehead Institute/MIT MLPCN Grant: R21 NS060957
Dispense 2.5 microL yeast galactose medium per 1536-well plate, pin compound, dispense 2.5 microL TDP-43 expressing yeast in galactose medium at OD600=0.02 (pregrown in raffinose medium to mid-log phase) per well, incubate for 24 hr at 30 deg C, and cell growth will be measured using 5 microL of Bactiter/Glo reagent to entire plate and read using Luminescence Protocol in ViewLux.
(In qHTS, concentration-response curves come from the screen itself.)
`COc1ccc(-n2cnnc2SCC(=O)Nc2cccc(S(N)(=O)=O)c2)cc1`: the Potency entry was “inactive”.

As for `O=S(=O)(Nc1ncnc2sccc12)c1cccc(F)c1`, the Potency result is “inactive”.

Take `O=C(COC(=O)c1ccc([N+](=O)[O-])o1)NC12CC3CC(CC(C3)C1)C2`: the Potency entry was “inactive”.

Consider `CC(C)c1nc2sc3c(c2c(=O)n1N)CC(C)(C)OC3`, for which the Potency entry is “inactive”.

As to `COc1ccc(OCC(=O)NNC(=O)c2cccc(C)c2)cc1`, the Potency entry was “inactive”. With `COc1ccc(CNc2ncnc3ccccc23)cc1`, the Potency entry was “inactive”. Take `O=C(CN1C(=O)NC2(CCCC2)C1=O)NCC1CCCO1` (stereo unspecified): the Potency entry was “inactive”.

For the compound `CCOc1ccc(S(=O)(=O)N2CCC(C(=O)NCc3ccccn3)CC2)cc1Cl`, the Potency entry was “inactive”. Regarding `Cc1ccc(NC(=O)CN(C)C(=O)c2ccc(Br)o2)cc1`, the Potency entry is “inactive”. Under `CC(Oc1ccccc1F)C(=O)NN` (stereo unspecified) stands “inactive”; under `COc1ccc(NC(=O)N2CCCC(C(=O)Nc3ccccc3OC)C2)cc1` (stereo unspecified), “inactive”; under `CC1CN(C(=S)SCC(=O)c2ccccc2)CC(C)O1` (stereo unspecified), “inactive”. Next, `CC(=O)N1CCN(C(=O)C2(NC(=O)Nc3ccc(C)cc3)CCCCC2)CC1`: “inactive”; `COc1ccc(N2CCN(c3ccc([N+](=O)[O-])cc3Cl)CC2)cc1`: “inactive”.

In the case of `O=C(O)CC/C(=C\c1cc2c(cc1Br)OCO2)c1nc2ccccc2s1`, the Potency entry was “inactive”.

As to `Cc1cccc(NC(=S)N2CCC(O)CC2)c1C`, the Potency entry is “inactive”.

In the case of `O=C(NCc1cccnc1)c1cc(C2CCCN(C(=O)CCCc3ccccc3)C2)on1` (stereo unspecified), the Potency entry was “inactive”.

As to `Cc1ccc(NC(=O)c2ccc(Cl)nc2)cc1S(=O)(=O)N1CCOCC1`, the Potency result is “inactive”. Under `CC(C)CN1CCNC(=O)C1CC(=O)N(C)CC1CCOCC1` (stereo unspecified) stands “inactive”; under `COc1ccc(NC(=O)C2(C)Cc3c(-c4cccc(NC(C)=O)c4)ccnc3O2)cc1` (stereo unspecified), “inactive”. Next, `O=C1c2ccccc2C(=O)c2c1cccc2N1CCN(C/C=C/c2ccccc2)CC1`: “inactive”; `Cc1ccc(C)c(NC(=O)c2ccc3nccnc3c2)c1`: “inactive”; `O=C(Cc1ccccc1)Nc1c(Cl)ccc2nsnc12`: “inactive”. On to `O=C(c1cccs1)N(Cc1cc2ccccc2[nH]c1=O)CC1CCCO1` (stereo unspecified), for which the Potency entry was “inactive”.

`CC(=O)NC(CC(=O)Nc1ccc(S(=O)(=O)N2CCOCC2)cc1)c1ccccc1` (stereo unspecified): the Potency entry was “inactive”. Next, `CCN(CC(=O)Nc1ccccc1C(=O)NC1CC1)Cc1cccs1`: “inactive”; `CCOC(=O)C1CCN(C(=O)COc2cccc3ccccc23)CC1`: “inactive”; `CC1CN(c2nc(-c3ccccc3)nnc2-c2ccccc2)CC(C)O1` (stereo unspecified): 12.6 µM (active). Regarding `O=C1c2ccccc2S(=O)(=O)N1CC(O)Cn1c2ccccc2c2ccccc21` (stereo unspecified), the Potency was 12.6 µM (active).

In the case of `COc1ccc(CNC(=O)C(c2ccc(O)cc2)N(Cc2ccco2)C(=O)c2snc(C(N)=O)c2N)cc1` (stereo unspecified), the Potency entry was “inactive”. Next, `COc1ccc(OCC(=O)Nc2cc(C)c(Cl)cc2OC)c([N+](=O)[O-])c1`: “inactive”.

With `O=C(Nc1ccc(Cl)cc1)c1csc([C@H]2C[C@H](O)[C@@H](CO)O2)n1`, the Potency result is “inactive”. Next, `N/C(=N/O)c1cccn1Cc1ccccc1[N+](=O)[O-]`: “inactive”.

Turning to `Cc1cc(C)cc(NC(=O)CSc2ccccc2)c1`, the Potency result was “inactive”.

As to `CCOC(=O)Cc1csc(SCc2cc(=O)oc3cc(O)ccc23)n1`, the Potency result is “inactive”.

As for `CCOC(=O)c1oc2c(CN3CCN(CCO)CC3)c(O)c(CC)cc2c(=O)c1-c1nc2ccccc2s1`, the Potency result is “inactive”.

For `C/C(=C/C(=O)N1CCN(C)CC1)C(=O)O`, the Potency entry was “inactive”. Under `COc1cc(C(c2c(NC(=O)c3ccco3)sc(C)c2C)N2CCOCC2)cc(OC)c1OC` (stereo unspecified) stands “inactive”. With `Cc1cccc(C(=O)NCC(=O)OCC(=O)N2CC3(C)CC2CC(C)(C)C3)c1` (stereo unspecified), the Potency entry was “inactive”. Under `O=C(NCCc1ccccc1)c1ccc2c(c1)N(Cc1ccccc1)C(=O)c1ccccc1S2(=O)=O` stands “inactive”. Next, `NS(=O)(=O)c1ccc(N2C(=O)C3C4CC(C(Br)C4Br)C3C2=O)cc1` (stereo unspecified): “inactive”.

(Values after PubChem BioAssay AID1347073 (National Center for Advancing Translational Sciences (NCATS), 2019).)
